Results reported in PubChem BioAssay (NCI).
The panel holds about 83,000 compounds, 20% with a hit somewhere; the sample as a whole holds those more often.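 Cells were grown in 96-well plates and exposed to the test compound at a single concentration for 48 hours; results are reported as percent growth, with values below 10 considered active.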 Calls of active or inactive are those of the source.

Test system: HL-60(TB) leukemia
Test: NCI-60 one-dose screen, 48 h (100 = growth as untreated, 0 = no growth, -100 = all killed)
Settings: 10 µM unless noted

Q: With `CSc1ccc(OC(C)=O)cc1C` as the compound, how does the growth read?
A: The growth was 97.7% (inactive).

Q: Which growth does the source give for `CCOC(=O)C(CC)n1c(=O)c2cc(OC)c(OC)cc2c2cnc3[nH]ccc3c21` (stereo not drawn) here?
A: Its growth is 62.1% (inactive).

Q: `COC(=O)c1c2c(c(C)[n+]([O-])c1C)C(=O)C(NCc1ccccc1)=CC2=O` was tested. Which growth did it give?
A: The growth was -2.98% (active).
